± gives the standard deviation. Over roughly 6,200 sequences, “pre-steady-state target cleavage rate” has its median near 0.29; the highest 2% begin near 2. The full list was thinned out, with the highest values kept by preference.
Each sequence was assayed on MIWI (PIWIL1) piRISC loaded with piRNA #1 (30 nt) (assay: pre-steady-state target cleavage rate (min^-1); MIWI and MILI are mouse PIWI proteins and EfPiwi is from a freshwater sponge; tags in brackets are library labels; higher = faster piRNA-guided slicing of the target). Conditions: guide: piRNA #1 5'p-UGAGGUAGUAGGUUGUAUAGUAUCCAGAGG; auxiliary factor: 500 nM mouse GTSF1.
Protocol: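 Cleave-'n-Seq: a library of target RNAs (target site embedded in constant flanks, ACAGCATTCCGCGTTAGTGATATCCG... 5' flank; DNA-blocked outside the site) at 0.1 nM was incubated with 1 nM active mouse MILI or MIWI piRISC (synthetic 5'-monophosphorylated piRNA guide) with or without 500 nM mouse GTSF1 at 33 °C for 1 min to 16 h. Uncleaved targets were sequenced and normalised to non-target controls, and the pooled three trials were fitted to a burst-and-steady-state model to give the pre-steady-state cleavage rate (min^-1; k3 is constrained to at most 1e-4). Sequence is the target site only; target names encode pairing extent (gX:gY) and contiguous / 1-mismatch / 2-mismatch / bulge geometry. Fits with R² ≤ 0 are excluded.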

Sequence | pre-steady-state target cleavage rate
GCUCUGGAUACUAAAGAACCUACUACCUCA | 1.17 ± 0.087
GGAGACCUAUCUAUACAACCUACUACCUGA | 0.516 ± 0.057
GGUGUGGUUACUAUACAACCUACUACCUCA | 1.54 ± 0.097
GGUCUGGAUACUAUUCAACCUACAACCUCA | 0.28 ± 0.033
GGACUGGAUACUAUACAACCUAGAACCUCA | 0.0154 ± 0.004
GGAGAGGAUACUAUACACCCUACUACCUCA | 1.4 ± 0.068
GGAGAGGAUACUAUACAUCCUACUUCCUCA | 0.0568 ± 0.0099
GGAGACCAUACUAUACAACCUACUACCUACA | 1.77 ± 0.18
CCUCUGGAUACUAUCAACCUACUACCUCA | 1.82 ± 0.12
GGAGACCAAACUAUACAUCCUACUACCUCA | 0.513 ± 0.06
ACUCUGGAUACUAUACAACCUACUACCUCA | 2.19 ± 0.13
GGUCUCCAUACUAUACAACCUACUACCUCA | 1.79 ± 0.1
CCUGACGAUACUAUACAACCUACUACCUCA | 2.06 ± 0.12
GGAGACCAUUCUAUACAACCUACAACCUCA | 0.667 ± 0.075
GGUCUGGAUACAUACAACCUACUACCUCA | 1.44 ± 0.11
CCUCUGGCUACUAUACAACCUACUACCUCA | 2.25 ± 0.11
CCUCAGGAUACUAUACAACCUACUACCACA | 2.43 ± 0.17
GCUCUGCAUACUAUACAACCUACUACCUCA | 1.96 ± 0.11
GGAGACCUAUGAAUACUAGCUACUACCUCA | < 0.0001
GCUCUGGCAUACUAUACAACCUACUACCUCA | 2.17 ± 0.12
CCUCAGGAUACUUUACAACCUACUACCUCA | 2.1 ± 0.13
GGUCUGGAUACAAUACUACCUACUACCUCA | 1.09 ± 0.092
CCUCUGGAUACUAAACAACCUACAACCUCA | 1.48 ± 0.12
GCUCUAGAUACUAUACAACCUACUACCUCA | 2.09 ± 0.12
GCUCUCGAUUCUAUACAACCUACUACCUCA | 2.09 ± 0.12

Sequence | pre-steady-state target cleavage rate
GGUCUGCUUACUAUACAACCUACUACCUCA | 1.74 ± 0.12
GCACUGGAUACAAUACAACCUACUACCUCA | 1.8 ± 0.1
GCUCACGAUACUAUACAACCUACUACCUCA | 1.83 ± 0.092
GCAUCUGGAUACUAUACAACCUACUACCUCA | 1.82 ± 0.087
GGUCUUGAUACUAUACAACCUACUACCUCA | 1.87 ± 0.11
GGAGUGGAUACUAUACUACCUAGUACCUCA | 0.283 ± 0.04
GCUCUGGAUACAUAUACAACCUACUACCUCA | 1.54 ± 0.083
GGAGUGCAUAGUAUACAACCUACUACCUCA | 0.659 ± 0.04
GGAGAGGAUACUAUACAACCUACUGACCUCA | 0.576 ± 0.034
GGUCUCGAUACUAUACAACCUACUACCACA | 0.758 ± 0.064
GGAGACCUUACUAUACAACCUACUACCUGA | 0.777 ± 0.077
GGAGACCUAUCUAUACAACCUACUAGCUCA | 0.517 ± 0.046
GGAGUGGAUACUAUCAACCUACUACCUCA | 1.58 ± 0.11
GCUCUGGAUACUAUACAACCUAUCUACCUCA | 0.356 ± 0.028
GCUCUGGAUACUAUACAACCUACGACCUCA | 1.22 ± 0.083
GGUCUGGAUACUAUACAACCUACUACCUCC [g2:g28:cont:t1C] | 1.54 ± 0.11
GGACUGGAUACAAUACAAGCUACUACCUCA | 0.683 ± 0.041
GCUAUGGAUACUAUACAACCUACUACCUCA | 1.93 ± 0.092
GGUCUGGAUUCUAAACAACCUACUACCUCA | 1.23 ± 0.071
CCACUCGAUACUAUACAACCUACUACCUCA | 2.13 ± 0.14
GGAGACCUAUCUAUACUACCUACAACCUCA | 0.0031 ± 0.0021
GGAGUGAGAUACUAUACAACCUACUACCUCA | 1.77 ± 0.094
GGAGACCUAUGUAUACAUCCUAGUACCUCA | 0.00528 ± 0.0014
GGAGACCUAACUUACAACCUACUACCUCA | 0.00932 ± 0.008
GCUCUGCAUACUAUACAACCUACUACCACA | 1.98 ± 0.18

Sequence | pre-steady-state target cleavage rate
GGAGAGGUUACUAAACAACCUACUACCUCA | 1.21 ± 0.08
GGAGACCAUACUUACAACCUACUACCUCA | 0.269 ± 0.028
GGAGACCUAACUAUACAACCUUCUACCACA | 0.194 ± 0.026
CCUCUGGAUACUAUACAACCUACUACCUCCA | 2.27 ± 0.14
GGAGACGAUACAAUUCAACCUACUACCUCA | 0.664 ± 0.073
GCUCUGCGAUACUAUACAACCUACUACCUCA | 2.02 ± 0.12
CCUCAGGAAACUAUACAACCUACUACCUCA | 2.04 ± 0.1
GGUCUGCAUACUAUACAACCUACUACCUGA | 0.677 ± 0.13
GCUCUGGUUACAAUACAACCUACUACCUCA | 1.98 ± 0.12
GGAGACCUAUGAUAUGUUGCUCACUACCUCA | 0.00246 ± 0.0017
CCUCUGCAUUCUAUACAACCUACUACCUCA | 2.13 ± 0.13
CCCUGGAUACUAUACAACCUACUACCUCA | 2.52 ± 0.18
GCUACUGGAUACUAUACAACCUACUACCUCA | 2.14 ± 0.13
GGAGAGGAUACUAUUCAACCUACUACCUCA | 1.23 ± 0.062
GCGCUGGAUACUAUACAACCUACUACCUCA | 1.85 ± 0.1
GGACCUGGAUACUAUACAACCUACUACCUCA | 1.96 ± 0.14
CCUCAUGGAUACUAUACAACCUACUACCUCA | 2.31 ± 0.13
CCUCUGGAUACGAUACAACCUACUACCUCA | 2.07 ± 0.11
CCUCUGGAUAUAUACAACCUACUACCUCA | 1.9 ± 0.12
GCACUGGAUUCUAUACAACCUACUACCUCA | 1.85 ± 0.096
CCUCUUGAUACUAUACAACCUACUACCUCA | 2.33 ± 0.14
GCUCUGGAUACUAUACAACCUACUACCUACA | 1.87 ± 0.13
GGUCUGGAUAGUAUACAACCUACUACGUCA | 0.583 ± 0.055
GGUCUCGAUACUUUACAACCUACUACCUCA | 1.54 ± 0.093
GCCUCUGGAUACUAUACAACCUACUACCUCA | 1.89 ± 0.12

Reference: the supplement of paper PMC10338343
